# Source: PubChem BioAssay AID2685 (National Center for Advancing Translational Sciences (NCATS), 2010)
# In all, about 320,000 compounds went through this assay and about 2,100 (0.66%) were called active. Inconclusive results (about 53%) are left out. Calls follow the shape of the dose curve; as a rule, active = well fitted inhibition curve with a large enough effect in the signal ratio, with a control signal flat (not every such curve was filed as active); inconclusive = small, poorly fitted or top-dose-only effect, or effect the other way, or a change in a side signal; inactive = flat fitted curve, though single readings scatter; the % refers to the signal ratio. The sample as a whole holds a higher share of actives than the screen did.
# Assay: qHTS Assay for Lipid Storage Modulators in Drosophila S3 Cells;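 as to cell number change: cells counted by Cell Tracker Red CMTPX staining in the red channel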; as to lipid storage change, negative = inhibition: % is scaled to controls: 0 for no effect and ±100 for the full control effect
# Settings: BODIPY lipid droplet fluorescence, 18-24 h, cells fed with added oleic acid; cell number change: measured here: cell count max response; series mostly up to 46.1 µM; lipid storage change, negative = inhibition: at the top concentration
# Method in brief: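 Laser-scanning cytometry quantifies lipid droplet accumulation (500–530 nm total intensity; droplet/cell object ratio) in oleic acid-fed (400 uM added) Drosophila S3 cells treated with a concentration series. 20 uM Triacsin C defined 100% inhibition.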
# Potency is read from the fitted curve at half-maximal effect.
SMILES,"lipid storage change, negative = inhibition",cell number change,Potency,outcome
O=C(O)c1cccc(S(=O)(=O)Nc2ccc3oc(=O)sc3c2)c1,,4.14%,,inactive
CC1CC1C(=O)N(C)CC(=O)Nc1cccc(F)c1 (stereo not given),-4.95% [at 0.0737 µM] (inactive),-4.04%,,
COc1cc(NC2c3ccccc3C(=O)N2c2ccc(C)cn2)cc(OC)c1OC (stereo not given),1.47% (inactive),9.33%,,
C1=C(CCNc2ncnc3nc[nH]c23)CCCC1,,-23.9%,16.4 µM (active),
CCCCCCCNC(=O)C1(CC2CC(c3ccc(Cl)cc3)=NO2)CCNCC1 (stereo not given),,-6.47%,,inactive
CCOc1ccc(CCNC(=O)c2cc(C)nc3ccccc23)cc1OCC,,1.62%,,inactive
O=Cc1ccccc1OS(=O)(=O)c1ccccc1,-12.7% (inactive),-9.79%,,
O=C1C=Cc2ccccc2/C1=C/c1[nH]c(=O)[nH]c1O,5.67% (inactive),1.79%,,
Cc1nc(N2CCCCC2)sc1C(=O)c1cccc([N+](=O)[O-])c1,-23.7% (inactive),-2.77%,,
CC(C)C[C@H](NC(=O)NCc1ccc(Cl)cc1)C(=O)O,,-1.47%,6.51 µM (active),
COc1ccc2c(c1)c(/C=C/c1cc[n+](C)cc1)cn2C,-25.3% (inactive),,,
CCCC1(C(=O)OC)NC(c2ccco2)C2C(=O)N(c3ccc(C)cc3)C(=O)C21 (stereo not given),0.487% (inactive),3.89%,,
CCn1c(=O)c2cc(C(=O)N(C)CC(OC)OC)sc2c2ccccc21,2.97% (inactive),7.22%,,
CC(C)(C)[C@H]1CCC(=O)N([C@H](CC#N)Cc2ccccc2)CC1,,-9.71%,0.326 µM (active),
COc1ccc(CN2CCC(C)CC2)cc1OCc1ccccc1,9.08% (inactive),4.43%,,
O=C(NCCO)c1cccc(Cl)c1,,-4.89%,25.9 µM (active),
O=C(Nc1ccc(F)cc1)c1cccc(C(=O)Nc2ccc(F)cc2)c1,,22.5%,0.231 µM (active),
COC(=O)c1ccccc1NC(=O)C1CCCO1 (stereo not given),,-0.0238%,,inactive
Cc1ccc(C(=O)Nc2ccc(C(=O)N3CCCCC3)cc2)o1,19.2% (inactive),,,
CCCCCCn1c(=O)c(C(=O)N/N=C/c2cccc(F)c2)c(O)c2ccccc21,-4% (inactive),5.21%,,
CC(C)/C=N/Nc1nc2c(c(=O)n(C)c(=O)n2C)n1C,-8.14% (inactive),-4.59%,,
Cc1cc(C)nc(N2CCN(C(=O)CCC(=O)Nc3nnc(C(C)C)s3)CC2)n1,0.665% (inactive),0.873%,,
COc1ccc2c(C)cc(N3CCCCCC3)nc2c1,,23.5%,,inactive
COc1ccc(C(=O)NCCCCNC(=O)c2ccc(OC)c(OC)c2)cc1OC,17.3% (inactive),11.4%,,

SMILES,"lipid storage change, negative = inhibition",cell number change,Potency,outcome
O=C(COC(=O)c1ccccc1O)Nc1cccc(S(=O)(=O)N2CCCC2)c1,,-0.622%,2.91 µM (active),
CSC1=NC2(CCCCC2)C2=C(CCCC2)N1,,-4.54%,5.8 µM (active),
O=C(Nc1cccnc1)c1ccc2c(c1)C(=O)N(CC1CCCO1)C2=O (stereo not given),-113% (inactive),5.85%,,
COC(=O)CNC(=O)C1CCC(CNS(=O)(=O)c2cccc3nsnc23)CC1 (stereo not given),20.8% (inactive),-18.8%,,
CCCN(CCC)Cc1c(C(=O)N/N=C/C(C)=C\c2ccco2)nnn1-c1nonc1N,,-11.1%,11.6 µM (active),
COc1ccc(S(=O)(=O)N2CCC(C(=O)NCC3CCCO3)CC2)cc1 (stereo not given),,,,inactive
Cn1nccc1C(=O)N/N=C/c1c(O)ccc2ccccc12,,-2.67%,14.6 µM (active),
CC(C)(C)c1ccc(C(=O)NC2CCN(Cc3ccccc3)CC2)cc1,0.163% (inactive),5.06%,,
Cc1ccc(S(=O)(=O)NCc2ccccc2)cc1C(=O)N1CCCCCCC1,-14.6% (inactive),-10.2%,,
O=C(Cn1cc[n+](CC(=O)c2ccc(Cl)cc2Cl)c1)c1ccc(Cl)cc1Cl,16.6% (inactive),-3.27%,,
CCCC(=O)Nc1c(-c2ccccc2Cl)c(=O)c2ccccc2n1C,-11.9% (inactive),21.4%,,
CCN(CC)C(=O)Cn1cc(S(=O)(=O)Cc2cccc([N+](=O)[O-])c2)c2ccccc21,1.45% (inactive),0.298%,,
CNC(=S)N(CCCn1ccnc1)Cc1c(F)cccc1Cl,,21.2%,3.26 µM (active),
CN(C)CCCN(Cc1cc2cc3c(cc2[nH]c1=O)OCCO3)C(=O)NC1CCCCC1,,0.0235%,,inactive
CCC1CN(C(=O)N2CCC(C(=O)NCc3ccc(C)o3)CC2)c2ccccc2O1 (stereo not given),,,,inactive
Nc1nnc(SCc2ccccc2F)s1,20.7% (inactive),16.1%,,
C/C(=N\O)c1c(O)cc(-c2ccccc2)n(-c2ccccc2)c1=O,4.63% (inactive),13.2%,,
O=C(NC(N1CCOCC1)C(Cl)(Cl)Cl)c1cc([N+](=O)[O-])cc([N+](=O)[O-])c1 (stereo not given),2.11% (inactive),,,
Cc1ccc(NC(=O)c2cc(-n3cnnc3)ccc2Cl)cc1,10.7% (inactive),-2.68%,,
COC(=O)/C=C1/SC(=Nc2ccc(Cl)c(Cl)c2)NC1=O,19.2% (inactive),7.13%,,
CC(=O)NC(CC(=O)OC(C)C(=O)Nc1ncc(Cl)cc1Cl)c1ccccc1 (stereo not given),,,,inactive
CCCC(=O)Nc1ccc2oc(=O)ccc2c1,-2.96% (inactive),-4.63%,,
C[N+]1(C)CC2([N+](=O)[O-])CC=C(Oc3ccccc3)C([N+](=O)[O-])(C2)C1 (stereo not given),-9.09% (inactive),-16.8%,,
O=C(c1ccc(C(F)(F)F)cc1)N1CCN(S(=O)(=O)c2ccc3c(c2)OCCCO3)CC1,16.3% (inactive),3.78%,,
